Among all 16,000 compounds or so, about 5,700 (36%) were called active. Roughly 24% stayed inconclusive and do not appear here. Some of the results follow. Values without a mark were called inactive. The call rests on the fitted dose curve; in most records, active means well fitted curve in the direction sought with a large enough effect; inconclusive means small, poorly fitted or top-dose-only effect, or effect the other way; inactive means no such curve, though single readings can be large or run the other way.
On the % scale 0 is the no-effect control and ±100 the full control effect.

The assay deals with Cytochrome P450 1A2 (Homo sapiens) (UniProt P05177). The assay is described as follows: Cytochrome panel assay with activity outcomes. The note with it: recombinant CYP, pro-luciferin dealkylation, luminescence, p450-cyp1a2; series mostly up to 57.1 µM; activity, negative = inhibition: at the top concentration.
Cytochrome P450 1A2 (Homo sapiens), sequence (P05177 whole entry, looked up): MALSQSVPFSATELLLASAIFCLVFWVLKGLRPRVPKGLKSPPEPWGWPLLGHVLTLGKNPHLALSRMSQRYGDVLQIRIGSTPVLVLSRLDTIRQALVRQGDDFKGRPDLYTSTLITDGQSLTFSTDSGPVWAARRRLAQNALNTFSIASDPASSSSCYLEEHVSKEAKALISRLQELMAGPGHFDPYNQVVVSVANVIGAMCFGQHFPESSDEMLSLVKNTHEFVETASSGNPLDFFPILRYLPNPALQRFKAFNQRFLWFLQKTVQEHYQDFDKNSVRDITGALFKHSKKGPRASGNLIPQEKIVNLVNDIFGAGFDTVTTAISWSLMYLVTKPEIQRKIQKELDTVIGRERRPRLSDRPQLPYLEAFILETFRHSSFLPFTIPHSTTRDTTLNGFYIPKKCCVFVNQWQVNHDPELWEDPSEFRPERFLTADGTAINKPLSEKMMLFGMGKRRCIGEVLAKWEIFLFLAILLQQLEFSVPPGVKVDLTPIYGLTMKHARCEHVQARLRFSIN
With `CO[C@@H]1COC(=O)CCC[C@@H](C)[C@H](OC)COC(=O)CCC[C@H]1C`, the activity, negative = inhibition is 5.33% [at 11.4 µM]. Take `Cc1cc(Br)ccc1NC(=O)CCSc1ccccc1`: the AC50 was 4.47 µM (active). `COc1cc2c(cc1C(F)(F)F)N(C(=O)Nc1cc(F)cc(-c3cccnc3)c1)CC2`: the AC50 was 0.316 µM (active). As for `Clc1cnccn1`, the activity, negative = inhibition was -1.25% [at 25.6 µM]. As for `CCCc1nnc(NC(=O)CCC(=O)N2CCN(c3ccccn3)CC2)s1`, the “activity, negative = inhibition” value is -4.79%.

Consider `CCOC(=O)N/N=C1/C[C@@H](O)[C@@H](O)[C@@H]2[C@@H]3C(=O)N([C@@H](C)c4ccccc4)C(=O)[C@H]3CC[C@@H]12`, for which the activity, negative = inhibition was 3.79% [at 11.4 µM]. With `C[C@@H]1NC(=O)C/C=C\[C@@H](C)[C@@H]2C=C[C@H](O)[C@@H](COC(=O)[C@H](C)NC(=O)C/C=C\[C@@H](C)[C@@H]3C=C[C@H](O)[C@@H](COC1=O)O3)O2`, the “activity, negative = inhibition” value is -3.28% [at 11.4 µM]. As to `Clc1ccc(COC(Cn2ccnc2)c2ccc(Cl)cc2Cl)c(Cl)c1` (stereo not drawn), the AC50 is 1.26 µM (active). With `C[N+](C)(C)CCCSc1nc2ccccc2[nH]1`, the activity, negative = inhibition was -15.1% [at 11.4 µM]. In the case of `Cc1ccc(SCC(=O)NNC(=O)C2CCCCC2)cc1`, the “activity, negative = inhibition” value is -15.2%. Regarding `COc1ccc(CNc2ncncc2-c2cccc(NS(C)(=O)=O)c2)c(OC)c1`, the AC50 is 15.8 µM (active). As for `C=CCNC(=O)c1ccc(Cn2c(=S)[nH]c3cc4c(cc3c2=O)OCO4)cc1`, the AC50 is 8.91 µM (active). Consider `C=CCN1C(=CCO)[C@H]2C[C@H]3[C@@H]1CC[C@@]31c3ccccc3N3C=C4[C@@H]5N(/C=C/2[C@H]31)c1ccccc1[C@]51CC[C@H]2[C@H]1C[C@@H]4/C(=C/CO)N2CC=C`, for which the activity, negative = inhibition was -3.83% [at 25.6 µM]. For `CC1(C)N=C(N)N=C(N)N1c1cccc(CSc2ccccc2)c1`, the activity, negative = inhibition is -17.2% [at 2.29 µM]. Consider `CCOC(=O)Cc1csc(NS(=O)(=O)c2ccccc2)n1`, for which the “activity, negative = inhibition” value was -16.9%. For `O=C(c1cc(C(F)(F)F)cc(C(F)(F)F)c1)N1CCC[C@@]2(CCN(Cc3ccccc3)C2)C1`, the AC50 was 25.1 µM (active). For `Cc1cccc(CNc2nc(-c3cccc(NS(C)(=O)=O)c3)nc3ccccc23)c1`, the AC50 is 15.8 µM (active). Take `Cc1ccc(Sc2cc(Cl)nc(N)n2)cc1`: the “activity, negative = inhibition” value is -23.8%. For `COc1cccc(N=Cc2c[nH][nH]c2=O)c1`, the AC50 is 1 µM (active). As for `O=C(CN(Cc1ccco1)C(=O)c1ccccc1)Nc1ccc(Cl)c(Cl)c1`, the AC50 was 14.1 µM (active). Take `CC(C)(C)C(=O)Nc1ccnc(-c2cccnc2)n1`: the AC50 was 2.24 µM (active). As to `CCOC(=O)CN1C(=O)Nc2ccc(Br)cc2C1c1ccccc1` (stereo not drawn), the AC50 is 3.16 µM (active). As for `CCCNc1c(F)c(F)c2c(C)c3ccccc3nc2c1F`, the AC50 is 0.708 µM (active). For the molecule `CCCCc1n[nH]c2c1/C(=N/O)CC(c1ccccc1)C2` (stereo not drawn), the AC50 was 0.398 µM (active). `CN1CCN(c2ncc3nc(-c4cccc(C#N)c4)c(=O)n(CCC#N)c3n2)CC1`: the “activity, negative = inhibition” value was -11.5%. On the same count and under the same terms, the result for `CCc1ccc(N(C(=O)c2csnn2)C(C(=O)NCc2ccccc2)c2ccco2)cc1` (stereo not drawn) reads -15.1%; that for `COc1ccc2c3c([nH]c2c1)[C@@H]1C[C@@H]2[C@@H](C[C@H](O)[C@H](OC)[C@H]2C(=O)O)CN1CC3`, -3.07% [at 25.6 µM].

Consider `CC(C)(C)c1ccccc1OCCN1CCCC1`, for which the AC50 was 15.8 µM (active). `O=C(N1CCOCC1)N1CCN(c2ccccc2)CC1`: the “activity, negative = inhibition” value was -12.8%. Regarding `CS(=O)(=O)N1CCC2(CCN(Cc3nccs3)CC2)CC1`, the “activity, negative = inhibition” value is -6.39%. Turning to `Cc1ccccc1N1C(=O)c2cc(S(N)(=O)=O)c(Cl)cc2N[C@H]1C`, the activity, negative = inhibition is 0.243% [at 25.6 µM]. In the case of `N[C@H](C(=O)O)[C@H](N)C(=O)O`, the activity, negative = inhibition was -13.3% [at 11.4 µM]. As for `C[C@@H](O)[C@H]1C(=O)N2C(C(=O)O)=C(S[C@@H]3CN[C@H](C(=O)N(C)C)C3)[C@H](C)[C@H]12`, the activity, negative = inhibition is -7.27% [at 25.6 µM]. On to `C[N+]1(C)CCc2cc(O)c(O)cc2[C@H]1Cc1ccc(O)c(O)c1`, for which the activity, negative = inhibition is -12.1% [at 2.29 µM]. As for `O=C(O)/C=C\C(=O)N1Cc2cc3ccccc3nc2C1`, the activity, negative = inhibition was -16.3% [at 11.4 µM]. Consider `O=c1ccn(-c2cccc(C(F)(F)F)c2)nc1-c1ccn(-c2ccccc2F)n1`, for which the AC50 was 5.62 µM (active). Turning to `CCCNC(=S)Nc1ccc(Br)cc1`, the AC50 was 7.08 µM (active). Consider `Cc1nn(-c2ccc(F)cc2)c(C)c1NS(=O)(=O)c1ccc2ccccc2c1`, for which the AC50 was 15.8 µM (active). The same measure, in the same setting: the result for `c1ccc(CNc2ncncc2-c2cccnc2)cc1` reads 2.51 µM (active). For `O=C(NCCc1ccc(Cl)cc1)C1CCN(S(=O)(=O)N2CCC3(CC2)OCCO3)CC1`, the “activity, negative = inhibition” value is -3.74%. In the case of `S=C(NCCSCc1c(Cl)cccc1Cl)Nc1ccccc1`, the AC50 is 1.41 µM (active). For the molecule `COC(=O)CN1C(=O)S/C(=C/c2ccc(N3CCCCC3)o2)C1=O`, the AC50 is 0.891 µM (active).

On to `COc1cc(/C=C(\C#N)C(=O)c2ccc(O)c(O)c2)cc(I)c1O`, for which the AC50 was 15.8 µM (active). Turning to `COc1ccc(-n2nc3cc(C)c(NC(=S)NC(=O)c4ccccc4C)cc3n2)cc1`, the “activity, negative = inhibition” value is -17.3%. In the case of `C/C(=N\NC(=O)CC1N=C(Cc2ccccc2)NNC1=O)c1ccc(Cl)cc1Cl` (stereo not drawn), the “activity, negative = inhibition” value is -6.27%.

For the molecule `CC[C@@H]1CC(=O)N(SC[C@H](N)C(=O)O)C1=O`, the activity, negative = inhibition was -14.7% [at 11.4 µM]. As for `c1ccc([P+](CC[P+](c2ccccc2)(c2ccccc2)c2ccccc2)(c2ccccc2)c2ccccc2)cc1`, the “activity, negative = inhibition” value was -7.8% [at 11.4 µM]. Regarding `O=c1c(-c2cc(F)cc(F)c2)nc2cncnc2n1-c1ccccc1`, the AC50 was 12.6 µM (active).

Broadly, the AC50 is the concentration giving half of the maximal activity seen.
